# Pf apPOL block – Pf-apPOL DNA polymerase inhibition | hit rate 0.25% among 210,000 | Recombinant Pf-apPOL, molecular beacon fluorescence, 1.5 h | AID 1794808 | inhibition, % at 10 µM
# mHTT-CaM PPI inh – inhibitors of human mutant huntingtin-calmodulin interaction. AlphaScreen His-mHTT/GST-CaM binding, luminescence. inhibition, % at 15 µM. hit rate 3.6% among 190,000;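 note: 0% = both proteins with DMSO and 100% = one protein alone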
# Target sequence (P42858 whole entry, looked up, stated change not applied): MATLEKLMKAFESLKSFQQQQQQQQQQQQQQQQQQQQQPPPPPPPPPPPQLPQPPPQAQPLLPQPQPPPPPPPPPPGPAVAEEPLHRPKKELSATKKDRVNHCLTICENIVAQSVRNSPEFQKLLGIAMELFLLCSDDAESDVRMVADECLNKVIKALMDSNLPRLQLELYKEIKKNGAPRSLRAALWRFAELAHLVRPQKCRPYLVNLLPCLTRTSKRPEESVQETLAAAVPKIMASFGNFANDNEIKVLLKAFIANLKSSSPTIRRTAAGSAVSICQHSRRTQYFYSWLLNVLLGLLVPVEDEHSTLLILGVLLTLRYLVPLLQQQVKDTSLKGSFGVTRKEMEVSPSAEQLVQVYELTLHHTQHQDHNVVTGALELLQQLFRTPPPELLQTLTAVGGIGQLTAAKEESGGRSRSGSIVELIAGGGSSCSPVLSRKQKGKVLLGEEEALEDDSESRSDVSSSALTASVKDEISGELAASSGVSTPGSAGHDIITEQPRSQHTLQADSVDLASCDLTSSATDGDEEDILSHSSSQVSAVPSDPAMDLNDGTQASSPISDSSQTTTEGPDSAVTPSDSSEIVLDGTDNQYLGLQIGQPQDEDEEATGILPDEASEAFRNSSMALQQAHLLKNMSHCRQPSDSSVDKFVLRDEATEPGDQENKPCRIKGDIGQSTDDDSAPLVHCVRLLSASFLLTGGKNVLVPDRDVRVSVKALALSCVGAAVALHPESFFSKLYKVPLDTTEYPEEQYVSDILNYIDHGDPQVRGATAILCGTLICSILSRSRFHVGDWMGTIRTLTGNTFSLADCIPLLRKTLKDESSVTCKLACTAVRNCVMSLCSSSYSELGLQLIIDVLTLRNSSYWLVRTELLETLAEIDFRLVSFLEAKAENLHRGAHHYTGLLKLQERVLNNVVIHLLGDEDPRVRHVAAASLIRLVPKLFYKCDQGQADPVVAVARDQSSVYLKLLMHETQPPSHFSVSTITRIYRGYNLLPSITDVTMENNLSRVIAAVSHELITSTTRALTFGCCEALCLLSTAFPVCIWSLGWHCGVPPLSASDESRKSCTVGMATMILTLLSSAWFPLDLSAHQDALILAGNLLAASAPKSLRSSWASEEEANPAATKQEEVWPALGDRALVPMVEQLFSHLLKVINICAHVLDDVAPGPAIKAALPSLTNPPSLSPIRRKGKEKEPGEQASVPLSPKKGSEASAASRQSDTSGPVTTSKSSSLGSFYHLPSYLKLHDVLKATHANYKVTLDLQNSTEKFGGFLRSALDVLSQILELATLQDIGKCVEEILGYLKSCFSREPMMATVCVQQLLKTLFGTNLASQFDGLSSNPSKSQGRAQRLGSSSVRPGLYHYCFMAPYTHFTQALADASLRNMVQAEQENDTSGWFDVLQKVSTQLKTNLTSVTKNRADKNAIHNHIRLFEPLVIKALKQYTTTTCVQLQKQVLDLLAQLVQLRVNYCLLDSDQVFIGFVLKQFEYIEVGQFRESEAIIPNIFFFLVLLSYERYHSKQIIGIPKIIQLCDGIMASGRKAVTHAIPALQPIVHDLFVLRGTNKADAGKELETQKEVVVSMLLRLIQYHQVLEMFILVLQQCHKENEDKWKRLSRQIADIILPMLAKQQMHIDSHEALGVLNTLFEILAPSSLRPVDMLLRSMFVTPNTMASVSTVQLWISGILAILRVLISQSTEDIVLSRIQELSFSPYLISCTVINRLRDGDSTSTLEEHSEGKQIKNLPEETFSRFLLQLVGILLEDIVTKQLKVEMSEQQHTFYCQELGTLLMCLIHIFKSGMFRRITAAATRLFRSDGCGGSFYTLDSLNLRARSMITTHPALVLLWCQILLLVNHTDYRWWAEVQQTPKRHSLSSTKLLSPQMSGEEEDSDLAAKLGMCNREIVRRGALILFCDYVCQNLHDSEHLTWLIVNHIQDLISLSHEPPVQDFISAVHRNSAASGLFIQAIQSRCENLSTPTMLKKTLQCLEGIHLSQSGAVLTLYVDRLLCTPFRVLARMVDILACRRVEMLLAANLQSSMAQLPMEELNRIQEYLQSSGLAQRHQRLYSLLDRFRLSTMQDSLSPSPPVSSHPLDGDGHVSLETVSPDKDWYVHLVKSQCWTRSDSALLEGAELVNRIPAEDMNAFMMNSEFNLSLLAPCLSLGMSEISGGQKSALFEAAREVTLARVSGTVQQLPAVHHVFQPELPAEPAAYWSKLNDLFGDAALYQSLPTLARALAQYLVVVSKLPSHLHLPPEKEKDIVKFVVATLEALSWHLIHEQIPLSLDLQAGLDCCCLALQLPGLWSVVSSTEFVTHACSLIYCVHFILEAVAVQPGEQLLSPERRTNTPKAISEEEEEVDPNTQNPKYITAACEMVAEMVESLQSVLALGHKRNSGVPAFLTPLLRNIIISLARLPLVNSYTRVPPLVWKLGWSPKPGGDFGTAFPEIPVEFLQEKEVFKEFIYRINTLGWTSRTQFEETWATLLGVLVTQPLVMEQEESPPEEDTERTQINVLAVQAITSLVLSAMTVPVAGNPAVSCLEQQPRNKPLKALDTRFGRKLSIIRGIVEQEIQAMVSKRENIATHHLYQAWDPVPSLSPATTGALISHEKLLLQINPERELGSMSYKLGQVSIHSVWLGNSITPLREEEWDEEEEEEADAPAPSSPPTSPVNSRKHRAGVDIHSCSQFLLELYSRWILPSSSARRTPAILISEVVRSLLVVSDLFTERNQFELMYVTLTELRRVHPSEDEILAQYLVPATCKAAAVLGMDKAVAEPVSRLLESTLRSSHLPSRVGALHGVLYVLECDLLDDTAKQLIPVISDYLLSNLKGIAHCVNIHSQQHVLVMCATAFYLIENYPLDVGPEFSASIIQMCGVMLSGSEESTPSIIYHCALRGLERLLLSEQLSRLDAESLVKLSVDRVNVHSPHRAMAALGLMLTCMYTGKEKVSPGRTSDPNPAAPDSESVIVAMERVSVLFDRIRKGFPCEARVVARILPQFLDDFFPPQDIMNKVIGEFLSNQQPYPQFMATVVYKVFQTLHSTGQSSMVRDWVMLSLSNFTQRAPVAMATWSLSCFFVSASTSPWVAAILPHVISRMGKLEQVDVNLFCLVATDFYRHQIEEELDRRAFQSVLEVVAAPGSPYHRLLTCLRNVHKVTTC
# Starred values were filed as active, the others as inactive; i = inactive; · = no result given; + = active, no number. Hits are enriched below; roughly 3.6% of the tested compounds scored in any of these assays. Cut-off read from the data, not from the text of the source: active = inhibition above about 50%; inactive = the rest.
SMILES,Pf apPOL block,mHTT-CaM PPI inh
CCOc1ccccc1C1N(c2ccc(F)cc2)C(=O)C2CCCN21 (stereo not drawn),-1,1
Cc1ccccc1Nc1nccc(C2CCCN(C(=O)Cc3cccs3)C2)n1 (stereo not drawn),-3,10
CC(C)c1ccc(NC(=O)CC2COc3ccccc3NC2=O)cc1 (stereo not drawn),-4,-4
O=C(Nc1ccccc1Cl)NC1CCN(c2ccccc2)C1=O (stereo not drawn),-1,-11
Cc1cc(C)cc(S(=O)(=O)N2CCCC(C)(C(=O)NCc3ccc(F)cc3)C2)c1 (stereo not drawn),0,52*
COc1ccc(-c2n[nH]c(C)c2Oc2ccccc2)c(O)c1OC,-7,48
CCN(CC)C(=O)C1CCCN(c2ccc([N+](=O)[O-])cc2C=O)C1 (stereo not drawn),0,70*
COc1ccccc1/C=C1\SC(=O)N(CNc2cccc(C)c2)C1=O,-1,58*
CC(=O)Nc1nsc(N2CCC(C(=O)NCc3ccc(F)cc3Cl)CC2)n1,-2,-6
Cn1cnc(S(=O)(=O)N2CCN(c3ccccn3)CC2)c1,-10,·
COc1cc(OC)cc(C(=O)N2CCC(c3noc(-c4ccccc4OC)n3)CC2)c1,-2,8
CCOc1ccccc1NC(=O)c1c(NC(=O)C(F)(F)F)sc2c1CCCCC2,4,7
COc1ccc(-c2cccc3c2CCN(C(=O)c2cccnc2)C3C)cc1 (stereo not drawn),-15,33
COCC(=O)Nc1ccccc1-c1nc2ccccc2[nH]1,-2,-1
O=C1Nc2ccccc2C12Oc1ccccc1C1CC(c3ccc(Cl)cc3)=NN12 (stereo not drawn),-4,100*
Cc1ncc(CO)c(C=NO)c1O,-5,·
COc1cc(/C=C/c2nc3ccccc3c(=O)n2CCO)ccc1O,-10,7
COc1ccc(N2CCN(C(=O)c3csc4c3CCCCC4)CC2)cc1,2,42
Cc1cc(C)cc(NCc2cc3c(cc2[N+](=O)[O-])OCO3)c1,-6,68*
Nc1nc(O)c(C2=c3cc(F)ccc3=NC2=O)s1,4,81*
COc1cc(C=C2Oc3c(ccc4c3CN(Cc3ccccn3)CO4)C2=O)cc(OC)c1OC,-36,100*
CCOc1ccc(NC(=O)CN2CCc3ccccc3C2C(=O)N2CCC(C)CC2)cc1 (stereo not drawn),-3,13
Oc1c(Cl)cc(Cl)cc1C=NN=Cc1cc(Cl)cc(Cl)c1O,1,·
C[C@H](c1ccccc1)N1C[C@@H](COCc2ccccc2)Oc2cc(N3CC[C@@H](O)C3)ccc2S1(=O)=O,-7,44
Cc1noc(-c2cccnc2N2CCCN(C(=O)c3cc(F)cc(F)c3)CC2)n1,4,-1
SMILES,Pf apPOL block,mHTT-CaM PPI inh
Cc1ccc(N2CC(C(=O)Nc3nc4ccccc4s3)CC2=O)cc1Cl (stereo not drawn),-1,55*
Cc1ccc(C(=O)N2CCCC2c2ccccc2C)cc1 (stereo not drawn),0,-9
O=C(NCCN1CCCC1)C1CCCN(C(=O)Cc2cccc3ccccc23)C1 (stereo not drawn),3,6
COc1cc([N+](=O)[O-])cc(C=Nc2ccc(-c3nc4ncccc4o3)cc2)c1O,-1,12
O=C(NCCOc1cc(N2CCCC2)ncn1)c1ccccc1C(F)(F)F,-7,-7
NC(=O)Cc1ccc(NC(=O)c2ccc(F)c(F)c2)cc1,-5,-1
COc1cccc(C2=NOC(C(=O)Nc3cc(C)ccc3O)C2)c1OC (stereo not drawn),-1,-2
Cc1[nH]nc2c1C(c1ccc(-c3ccccc3Cl)o1)C(C#N)=C(N)O2 (stereo not drawn),-3,50*
COc1ccc(N/C(C)=C/C(=O)c2ccccc2)c(OC)c1,-1,51*
O=C(Nc1ccc(F)cc1)OCCN1CCCC12CCC(c1ccccc1)CC2 (stereo not drawn),-3,-15
COc1cc(/C=C(\C#N)c2[nH]nc(N)c2C#N)cc(OC)c1OC,-3,-5
COc1ccccc1Nc1nc(-c2ccccc2)cs1,-1,18
Cc1cc(C)c2ccc(NN)nc2c1O,-6,85*
O=C(Cc1ccccc1)Nc1ccccc1NC(=O)Cc1ccccc1,-7,2
O=C(N=S1CCC2(C1)OCCO2)c1cc(C(F)(F)F)cc(C(F)(F)F)c1 (stereo not drawn),75*,·
CCc1ccc(CNC(=O)CCC(=O)N2Cc3cccn3-c3ccccc32)cc1,-4,-11
NCc1nncn1-c1ccc(Cl)c(Cl)c1,-4,2
COc1ccccc1C1=NN(C(=O)CN2CCCCC2)C(c2cccc(F)c2)C1 (stereo not drawn),-6,21
Cc1ccc(O)c2nc(/C=C/c3ccccc3N)ccc12,0,53*
Cc1ccc(OCC(O)CN2CCN(c3ccc(F)cc3)CC2)cc1C (stereo not drawn),-4,36
O=C(Oc1cccc2cccnc12)c1c(F)cccc1F,3,·
CC1=NN(c2ccccc2)C(=O)/C1=C/c1ccc(-c2ccc([N+](=O)[O-])cc2C)o1,-9,1
O=C(NCc1ccccc1)c1ccc(NC(=O)N2CC3CCCN3c3ccccc32)cc1 (stereo not drawn),2,19
CCn1c(N2CCC(C(=O)Nc3cc(OC)c(OC)c(OC)c3)CC2)cc(=O)n(C)c1=O,2,62*
Cc1cc(C)nc(Nc2nc(C(=O)NCCOc3ccc(F)cc3)cs2)n1,-38,91*
SMILES,Pf apPOL block,mHTT-CaM PPI inh
CN(C)C(=O)c1ccnc(N2CCNC(c3ccccc3)C2)c1 (stereo not drawn),21,-3
Cc1ccccc1NC(=O)N1CCC(N2CCN(Cc3ccccc3)C2=O)CC1,-3,0
Cc1cccc(C(C)C)c1NS(=O)(=O)c1ccc(F)cc1,3,-10
Cn1ccc2c(-c3cccnc3)cc3c(c21)C1CCC3C1 (stereo not drawn),-8,32
COc1ccc(C2CC(c3c(-c4ccccc4)c4cc(Br)ccc4[nH]c3=O)=NO2)cc1 (stereo not drawn),6,15
COc1cc(C(N)=O)ccn1,-10,·
Cc1ccc(NC(=O)/C(C#N)=C/c2cc(C)n(-c3cccnc3)c2C)cc1C,-8,52*
CCN(CC)c1ccc(NC(=O)c2ccc(OC)c([N+](=O)[O-])c2)cc1,-1,62*
Oc1ccc(N=Cc2ccc(OCc3ccccc3)cc2)cc1,0,35
Cc1ccc(-c2nc3ncccc3o2)cc1NC(=O)COc1ccc(Cl)cc1,91*,1
CCn1c(=O)c(N2CCN(C(=O)c3ccc(F)cc3)CC2)nc2ccccc21,-7,4
O=C1[C@H]2CCC=C[C@H]2[C@H](c2cccc(Br)c2)N1Cc1ccccc1,1,66*
COc1cccc(OC)c1C(=O)Nc1ccc(C)cc1C,-7,1
CC(=O)Nc1ccccc1/C=C/c1ccc2c(C)cc(C)c(O)c2n1,-5,4
O=S(=O)(NCc1ccc2c(c1)OCO2)c1ccc2[nH]c3c(c2c1)CCCCC3,-5,96*
O=C(CN1CCC(c2nc(-c3ccccc3)no2)CC1)Nc1ccccc1Cl,-3,-8
N#CC1=C(N)Oc2n[nH]c(C34CC5CC(CC(C5)C3)C4)c2C1c1ccc(O)cc1 (stereo not drawn),8,29

# Screens as filed in PubChem BioAssay.
